Z-score data for 15 molecules are collected here from PubChem BioAssay.

Activity calls are given as the source filed them.

Experiment [1] can be described thus: A549 cell viability effects, profiling panel, calcein-AM fluorescence, 48 h, basal (AID 1162). To be noted: higher = more signal.
The nature of experiment [2]: adipocyte viability effects, profiling panel, cell-based, 3T3-L1 adipocytes, calcein-AM fluorescence, 48 h, basal (AID 1163). To be noted: 3T3-L1 adipocytes viability, higher = more signal.
The nature of experiment [3]: HepG2 cell viability effects, profiling panel, calcein-AM fluorescence, 48 h, basal (AID 1164). Conditions: higher = more signal.
The nature of experiment [4]: MM1S cell viability effects, profiling panel, calcein-AM fluorescence, 48 h, basal (AID 1165).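 Also: viability of MM1S multiple myeloma cells under basal unstimulated conditions.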 Conditions: higher = more signal.
Experiment [5] in a line: basal RPMI8226 viability, no added stimulus, profiling panel, cell-based, calcein-AM fluorescence, 48 h, PK04 Diversity Set (AID 1166).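 Also: cells grown under basal conditions without added stimulus.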 To be noted: RPMI8226 myeloma viability, higher = more signal.
Experiment [6] in a line: basal HepG2 mitochondrial membrane potential changes, profiling panel, cell-based, JC-1 fluorescence, 24 h, 100 nL compound (AID 1167). To be noted: higher = more signal.
Experiment [7] in a line: basal 3T3-L1 adipocyte mitochondrial potential changes, profiling panel, cell-based, JC-1 fluorescence, 3T3-L1 adipocytes, 24 h, 100 nL compound (AID 1168). Conditions: JC-1 mitochondrial fluorescence, higher = more signal, called active from +8 up or from −8 down.
A short description of experiment [8]: basal RPMI8226 mitochondrial membrane potential changes, profiling panel, cell-based, JC-1 fluorescence, 24 h, 100 nL compound (AID 1169). Conditions: RPMI8226 myeloma, JC-1 mitochondrial potential fluorescence, higher = more signal.
Experiment [9] can be described thus: basal MM1S mitochondrial membrane potential changes, profiling panel, cell-based, JC-1 fluorescence, 24 h, 100 nL compound (AID 1170). Conditions: higher = more signal.
Experiment [10] in a line: A549 lung cancer cell viability effects, profiling panel, resazurin fluorescence, 24 h, PK04 Diversity Set (AID 1171). To be noted: higher = more signal, called active from +8 up or from −8 down. (Alamar Blue is a resazurin reagent that responds to reducing activity.)
Also: test concentration not given here.

For `CCC[C@@H]1C[C@@]1(CCC)[C@@H](NC(=O)c1ccco1)c1ccc(Cl)cc1`, the z-score in [1] is -1.03; in experiment [2] it was -0.741; in experiment [3] it was -1.06; in [4], -1.6; in experiment [5], -4.31; in [6], -1.62. In addition, the z-score was -0.00207 (inactive) in experiment [7], -0.736 in [8], -2.07 in [9] and -1.91 (inactive) in [10].

As to `CC(C)CNC(=O)[C@@]1(C)c2ccccc2C(=O)N(Cc2ccccc2)[C@H]1c1ccc(CO)cc1`, the z-score in experiment [1] is -0.151; in experiment [2], -0.751; in experiment [3] it was -0.323; in experiment [4] it was -0.408; in experiment [5] it was 0.0402; in experiment [6], 0.164. Further, the z-score is -0.491 (inactive) in [7], 0.0136 in [8], -0.216 in [9] and 0.407 (inactive) in experiment [10].

For `COc1ccc(CCNC(=O)[C@@H]2c3ccccc3C(=O)N(Cc3ccccc3)[C@H]2c2ccc(CO)cc2)cc1`, the z-score in experiment [1] is 2.96; in experiment [2], 1.29; in [3], 2.44; in [4], -0.913; in experiment [5], 1.02; in experiment [6], 2.56. Besides, the z-score was 1.26 (inactive) in experiment [7], -0.192 in [8], -0.502 in experiment [9] and 0.577 (inactive) in experiment [10].

Take `COC(=O)[C@@]1(Cc2ccc(OC)cc2)[C@H]2c3cc(C(=O)N4CCCC4)n(Cc4ccc(C)o4)c3C[C@H]2CN1C(=O)c1ccccc1`: the z-score was -3.86 in experiment [1]; -3.17 in [2]; -5.75 in [3]; -3.31 in experiment [4]; -4.69 in experiment [5]; -4.45 in experiment [6]. The z-score in [7] is 3.65 (inactive); in experiment [8], -0.815; in [9], -2.9; in experiment [10] it was -7.08 (inactive).

For `C[N+](C)(C)CCCC[C@@H]1NC(=O)[C@@H]2C[C@H](C(=O)O)[C@H](c3cccc(OCCO)c3)N2C1=O`, the z-score in experiment [1] was 1.58; in experiment [2] it was 0.185; in [3], 0.403; in experiment [4] it was 0.305; in [5] it was 0.367; in experiment [6], 2.43. Further, the z-score is 0.204 (inactive) in experiment [7], 0.423 in [8], 0.17 in experiment [9] and 1.13 (inactive) in experiment [10].

On to `COC(=O)[C@@]1(Cc2ccccc2)[C@H]2c3cc(C(=O)N4CCCC4)n(Cc4ccc(OC(F)(F)F)cc4)c3C[C@H]2CN1C(=O)c1ccccc1`, for which the z-score in experiment [1] is -0.975; in [2] it was -0.8; in experiment [3], -1.56; in [4], -1.89; in [5], -2.47; in experiment [6] it was 1.77. For the same molecule, the z-score is -1.42 (inactive) in [7], -0.717 in [8], -0.934 in experiment [9] and -1.46 (inactive) in experiment [10].

For the molecule `COCCOC(=O)N1C(=O)[C@@]2(c3cc(C#CCCO)ccc31)[C@H](C(=O)NC[C@H](O)c1ccccc1)[C@H]1C(=O)O[C@H](c3ccccc3)[C@H](c3ccccc3)N1[C@@H]2c1ccccc1OCCO`, the z-score in [1] was 1.27; in [2], 0.904; in [3], 1.21; in [4] it was -1.96; in experiment [5] it was -3.05; in experiment [6], -1.36. For the same molecule, the z-score in [7] is 0.833 (inactive); in experiment [8], -0.844; in [9], -0.424; in experiment [10], 0.715 (inactive).

As to `CC(C)C(CO)N1C(=O)[C@@H]2[C@H]3C(=O)OCC=C[C@H]3OC23C=CCN(Cn2nnc4ccccc42)C(=O)[C@@H]13` (stereo not given in full), the z-score in experiment [1] is -0.746; in experiment [2], -0.191; in experiment [3], -0.751; in [4], 0.48; in experiment [5], -0.653; in [6] it was -0.578. The z-score in experiment [7] was -0.373 (inactive); in experiment [8], 0.432; in experiment [9] it was 0.281; in experiment [10] it was -0.274 (inactive).

For `COC(=O)[C@H]1N=C(c2ccc(OCCCO)cc2)O[C@H]1c1ccccc1CN=[N+]=[N-]`, the z-score is -0.348 in experiment [1]; -0.409 in experiment [2]; 0.0036 in [3]; -1.95 in [4]; -0.35 in experiment [5]; -0.393 in [6]. In addition, the z-score in experiment [7] was 0.957 (inactive); in [8], 0.344; in [9] it was -0.823; in experiment [10], 2.65 (inactive).

In the case of `CC(C)(C)OC(=O)CC[C@@]1(C(=O)N2CCCCC2)N=C(c2ccc(OCCCO)cc2)O[C@@H]1c1ccccc1CN=[N+]=[N-]`, the z-score was 0.708 in experiment [1]; -0.125 in [2]; 1.25 in experiment [3]; -3.47 in experiment [4]; -0.624 in [5]; 2.12 in experiment [6]. The z-score in experiment [7] was -0.405 (inactive); in [8], -0.863; in [9] it was -0.995; in experiment [10], 0.642 (inactive).

Regarding `O=C(CS)NCCCCCNC(=O)[C@@H]1C[C@@H]2C(=O)N3CCC[C@H]3C(=O)N2[C@@H]1c1ccc(O)cc1`, the z-score in [1] was 0.644; in [2], -0.239; in [3], 0.413; in experiment [4], -0.96; in [5], 0.125; in [6], -0.264. Further, the z-score was -0.155 (inactive) in experiment [7], -0.282 in experiment [8], 0.684 in experiment [9] and -0.284 (inactive) in experiment [10].

Turning to `C#CCNS(=O)(=O)N(C)C`, the z-score was -0.277 in experiment [1]; -0.738 in experiment [2]; 0.759 in experiment [3]; 0.716 in [4]; -0.227 in experiment [5]; 0.563 in experiment [6]. Also, the z-score in experiment [7] is 0.48 (inactive); in experiment [8], 0.0262; in experiment [9], -0.777; in experiment [10] it was 0.943 (inactive).

On to `CCCC[C@H]1OB(O)C[C@H]2C1=C(COc1ccccc1)Cn1c(=O)n(-c3ccccc3)c(=O)n12`, for which the z-score in experiment [1] was -0.428; in experiment [2], 0.75; in experiment [3] it was -0.561; in experiment [4], -0.206; in experiment [5] it was -1.28; in [6] it was -2.12. Besides, the z-score in [7] was 0.16 (inactive); in experiment [8], 0.268; in experiment [9], -0.958; in [10], -0.412 (inactive).

As to `CC(C)c1ccc(NN2C(C(O)c3cccs3)C=CC3C(=O)N(c4ccccc4)C(=O)C32)cc1` (stereo not given), the z-score in [1] is -0.869; in [2] it was -0.986; in experiment [3] it was -0.245; in experiment [4], -0.639; in experiment [5], -0.476; in experiment [6] it was -2.91. Further, the z-score is -1.73 (inactive) in experiment [7], 0.183 in [8], 0.491 in [9] and -0.28 (inactive) in experiment [10].

`Cc1ccc(S[C@]2(C(=O)NCCN3CCOCC3)CC(=O)N(C3Cc4ccccc4C3)[C@@H]2c2ccc(CO)cc2)cc1`: the z-score in experiment [1] is -0.215; in experiment [2] it was -0.143; in experiment [3], -0.619; in experiment [4], -0.0655; in experiment [5] it was 0.0047; in [6], 0.699. For the same molecule, the z-score in experiment [7] is 0.242 (inactive); in experiment [8] it was 0.794; in experiment [9] it was -0.0188; in experiment [10], 0.665 (inactive).
